Test [1] is described as follows: compound effects on lung adenocarcinoma cell viability – A549, calcein-AM fluorescence, 48 h, basal, profiling panel (AID 1162). Further: test concentration not given here. The following applies: higher = more signal.
Test [2] in a line: compound effects on differentiated 3T3-L1 adipocyte viability – cell-based, 3T3-L1 adipocytes, calcein-AM fluorescence, 48 h, basal, profiling panel (AID 1163). Further: test concentration not given here. The following applies: 3T3-L1 adipocytes viability, higher = more signal.
The nature of test [3]: compound effects on hepatocellular carcinoma cell viability – HepG2, calcein-AM fluorescence, 48 h, basal, profiling panel (AID 1164). Further: test concentration not given here. The following applies: higher = more signal.
Test [4] in a line: compound effects on multiple myeloma cell viability – MM1S, calcein-AM fluorescence, 48 h, basal, profiling panel (AID 1165).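 Further: viability of MM1S multiple myeloma cells under basal unstimulated conditions; test concentration not given here.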 The following applies: higher = more signal.
Test [5] in a line: calcein-AM signal in unstimulated myeloma cells – cell-based, calcein-AM fluorescence, 48 h, PK04 Diversity Set, profiling panel (AID 1166).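 Further: cells grown under basal conditions without added stimulus; test concentration not given here.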 The following applies: RPMI8226 myeloma viability, higher = more signal.
Test [6] can be described thus: JC-1 mitochondrial signal, unstimulated HepG2 cells – cell-based, JC-1 fluorescence, 24 h, 100 nL compound, profiling panel (AID 1167). Further: test concentration not given here. The following applies: HepG2 mitochondrial potential, higher = more signal.
Test [7] in a line: JC-1 mitochondrial signal, unstimulated adipocytes – cell-based, JC-1 fluorescence, 3T3-L1 adipocytes, 24 h, 100 nL compound, profiling panel (AID 1168). Further: test concentration not given here. The following applies: JC-1 mitochondrial fluorescence, higher = more signal, called active from +8 up or from −8 down.
Test [8] in a line: JC-1 mitochondrial signal, unstimulated myeloma cells – cell-based, JC-1 fluorescence, RPMI8226, 24 h, 100 nL compound, profiling panel (AID 1169). Further: test concentration not given here. The following applies: JC-1 mitochondrial potential fluorescence, higher = more signal.
Test [9] in a line: JC-1 mitochondrial signal, unstimulated MM1S myeloma – cell-based, JC-1 fluorescence, 24 h, 100 nL compound, profiling panel (AID 1170). Further: test concentration not given here. The following applies: MM1S mitochondrial potential, higher = more signal.
A short description of test [10]: resazurin metabolic signal in A549 cells – cell-based, resazurin fluorescence, 24 h, PK04 Diversity Set, profiling panel (AID 1171). Further: test concentration not given here. The following applies: A549 viability, higher = more signal, called active from +8 up or from −8 down. For orientation: The colour change of resazurin is a common sign of viable cells or microbes.
Test [11] can be described thus: resazurin metabolic signal in HepG2 cells – cell-based, resazurin fluorescence, 24 h, PK04 Diversity Set, profiling panel (AID 1172). Further: test concentration not given here. The following applies: HepG2 viability, higher = more signal.
Test [12] is described as follows: budding yeast growth changes without added modifier – OD600, strain BY4716, 24 h, basal condition, primary screen (AID 1173). The following applies: S. cerevisiae BY4716 growth, OD600, 24 h; higher = more signal, called active from +8 up or from −8 down.
A short description of test [13]: viability profiling in MM1S myeloma cells – cell-based, resazurin fluorescence, basal, 24 h, PK04 Diversity Set, profiling panel (AID 1174). Further: test concentration not given here. The following applies: higher = more signal, called active from +8 up or from −8 down.
Test [14] concerns the target Dihydroorotate dehydrogenase (quinone), mitochondrial (Plasmodium falciparum (isolate 3D7)) (UniProt Q08210). As to the kind of experiment: inhibition of P. falciparum DHODH – biochemical, C-terminal His tag, absorbance 600 nm, primary screen (AID 1175).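 Further: recombinant parasite enzyme with a five histidine tag at its C terminus; test concentration not given here.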 The following applies: PfDHODH enzyme, DCIP absorbance 600 nm; higher = more signal, called active from +8 up or from −8 down.

The nature of test [15]: inhibition of PAO1 biofilm formation – strain PAO1, LB-PBS medium, absorbance 600 nm, primary screen (AID 1176). Further: test concentration not given here. The following applies: P. aeruginosa PAO1 growth/biofilm, A600, 12 h; higher = more signal.
Test [16] can be described thus: growth modulation of vineyard yeast isolate – strain RM11-1a, OD600, basal, 24 h, primary screen (AID 1177).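 Further: cultures grown under basal conditions with no added stressor; test concentration not given here.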 The following applies: S. cerevisiae RM11-1a growth, OD600, 24 h; higher = more signal, called active from +8 up or from −8 down.
Test [17] is described as follows: growth of efflux-deficient E. coli DRC39 – strain DRC39, OD650, 24 h, E. coli filamentation inducers, primary screen (AID 1178).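 Further: growth measured as culture turbidity by optical density at 650 nm; test concentration not given here.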 The following applies: E. coli DRC39 acrAB, higher = more signal, called active from +8 up or from −8 down.
The nature of test [18]: growth of efflux-deficient E. coli DRC39 – strain DRC39, OD650, 48 h, E. coli filamentation inducers, primary screen (AID 1179).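 Further: screen aims at cell division blockers that make cells filament.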 The following applies: E. coli DRC39 delta-acrAB growth, higher = more signal, called active from +8 up or from −8 down.
Test [19] is described as follows: viability profiling in RPMI8226 myeloma cells – cell-based, resazurin fluorescence, basal, 24 h, PK04 Diversity Set, profiling panel (AID 1180).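 Further: RPMI8826 multiple myeloma cell line at 5000 cells per well; test concentration not given here.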 The following applies: higher = more signal.
In test [20] the target is E3 ubiquitin-protein ligase XIAP (Homo sapiens) (UniProt P98170). As to the kind of experiment: small molecules binding XIAP protein – biophysical, small-molecule microarray, fluorescence 635 nm, primary screen (AID 1181).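 Further: score merges 667 nm emission and signal to noise over triplicate slides.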 The following applies: higher = more signal.

The source made the active and inactive calls. Unless noted, how the calls were made is not given here.

Chain of E3 ubiquitin-protein ligase XIAP (Homo sapiens) (P98170 whole entry, looked up): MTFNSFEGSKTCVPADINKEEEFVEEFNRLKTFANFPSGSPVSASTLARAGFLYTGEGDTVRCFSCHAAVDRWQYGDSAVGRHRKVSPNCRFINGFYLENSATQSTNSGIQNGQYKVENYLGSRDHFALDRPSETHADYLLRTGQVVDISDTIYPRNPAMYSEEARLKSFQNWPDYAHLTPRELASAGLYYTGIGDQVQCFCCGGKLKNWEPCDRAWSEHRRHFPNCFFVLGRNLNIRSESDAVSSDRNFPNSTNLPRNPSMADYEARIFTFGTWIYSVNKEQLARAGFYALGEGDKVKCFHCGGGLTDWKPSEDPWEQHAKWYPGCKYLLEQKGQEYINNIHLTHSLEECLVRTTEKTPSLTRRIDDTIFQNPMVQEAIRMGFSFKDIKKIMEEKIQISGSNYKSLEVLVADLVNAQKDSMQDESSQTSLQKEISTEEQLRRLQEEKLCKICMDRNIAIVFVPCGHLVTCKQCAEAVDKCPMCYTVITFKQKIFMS
Chain of Dihydroorotate dehydrogenase (quinone), mitochondrial (Plasmodium falciparum (isolate 3D7)) (Q08210 whole entry, looked up): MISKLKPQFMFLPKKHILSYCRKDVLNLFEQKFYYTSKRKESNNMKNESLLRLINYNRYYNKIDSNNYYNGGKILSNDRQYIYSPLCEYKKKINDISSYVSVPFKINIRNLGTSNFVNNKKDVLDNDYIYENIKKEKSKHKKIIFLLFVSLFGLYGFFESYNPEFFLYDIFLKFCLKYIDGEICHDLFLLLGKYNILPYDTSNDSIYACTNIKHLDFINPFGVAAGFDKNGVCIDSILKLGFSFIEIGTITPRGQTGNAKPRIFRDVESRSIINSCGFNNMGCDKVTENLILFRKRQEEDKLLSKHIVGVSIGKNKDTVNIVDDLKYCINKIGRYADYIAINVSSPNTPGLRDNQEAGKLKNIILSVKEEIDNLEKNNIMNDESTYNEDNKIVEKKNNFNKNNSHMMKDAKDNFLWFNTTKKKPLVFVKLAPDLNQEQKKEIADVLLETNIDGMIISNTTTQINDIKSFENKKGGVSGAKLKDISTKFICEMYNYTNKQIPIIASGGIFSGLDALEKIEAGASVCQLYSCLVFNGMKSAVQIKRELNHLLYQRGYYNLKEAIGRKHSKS

`OCC1CC(c2ccccc2)=NO1` (stereo not given): the z-score in test [1] is 0.71; in test [2], 0.311; in test [3] it was -0.0218; in test [4], 0.554; in test [5], -0.676; in test [6], 0.883. The z-score in test [7] is -0.765 (inactive); in [8] it was 0.527; in test [9] it was -0.201; in test [10], 0.281 (inactive); in test [11], -0.107; in test [12], -1.09 (inactive). Further, the z-score was -0.85 (inactive) in test [13]; -0.201 (inactive) in test [15]; 0.309 (inactive) in test [16]; -0.075 (inactive) in test [17]; 0.194 (inactive) in [18]; 0.886 in test [19]. For the same compound, the composite z-score in test [14] is -0.17 (inactive); in test [20], -0.158.

For `Cc1ccc(S[C@]2(C(=O)O)CC(=O)N(C3Cc4ccccc4C3)[C@@H]2c2ccc(CO)cc2)cc1`, the z-score is -0.197 in test [1]; 0.729 in test [2]; -0.574 in [3]; -0.428 in test [4]; -2.56 in test [5]; 0.125 in test [6]. Moreover, the z-score in test [7] is -0.58 (inactive); in [8] it was 0.522; in [9], 0.353; in test [10], -0.831 (inactive); in [11], -0.684; in [12] it was -0.528 (inactive). The z-score in [13] was -0.444 (inactive); in test [15], 1.15 (inactive); in [16], -0.157 (inactive); in test [17], -0.185 (inactive); in [18], -0.108 (inactive); in test [19] it was -0.396. Also, the composite z-score is -1.03 (inactive) in [14] and -0.205 in test [20].

Take `O=C(NCC(F)(F)F)[C@@H]1c2ccccc2C(=O)N(Cc2ccccc2C(F)(F)F)[C@H]1c1ccc(CO)cc1`: the z-score in [1] was 0.215; in test [2], -0.484; in test [3] it was 0.0606; in test [4] it was 0.0756; in test [5] it was -0.328; in [6] it was 0.277. Moreover, the z-score was -1.07 (inactive) in test [7]; 0.0161 in test [8]; -0.894 in [9]; 0.456 (inactive) in test [10]; -0.0877 in test [11]; 0.0223 (inactive) in test [12]. The z-score was -0.474 (inactive) in test [13]; 0.292 (inactive) in test [15]; -0.246 (inactive) in test [16]; -0.308 (inactive) in test [17]; 0.263 (inactive) in test [18]; -0.853 in test [19]. Also, the composite z-score was -0.184 (inactive) in [14] and -0.184 in [20].

On to `C=CCC(OC(C)=O)[C@@H]1[C@@H](N(Cc2cccc3ccccc23)C(=O)Cc2ccc(OC)cc2)c2cc(OCCCO)ccc2N1C(=O)c1ccc2ccccc2n1` (stereo not given in full), for which the z-score is -0.639 in [1]; 1.69 in test [2]; 0.493 in test [3]; -1.27 in test [4]; -0.192 in test [5]; 1.64 in test [6]. For the same compound, the z-score in test [7] was -0.0994 (inactive); in [8], 0.106; in test [9], 0.306; in [10] it was 0.679 (inactive); in [11] it was 0.602; in test [12], 0.0243 (inactive). Moreover, the z-score was -0.415 (inactive) in test [13]; -0.145 (inactive) in [15]; -0.212 (inactive) in test [16]; 0.884 (inactive) in [17]; 0.284 (inactive) in test [18]; 0.0309 in [19]. In addition, the composite z-score was -0.175 (inactive) in test [14] and 0.343 in test [20].

Take `CC(C)(C)N1CC=CC23O[C@@H]4C=CCCOC(=O)C4[C@H]2C(=O)N(CCO)[C@@H]3C1=O` (stereo not given in full): the z-score in [1] was -0.708; in [2], -0.358; in test [3], -0.811; in [4], 0.18; in test [5] it was 0.608; in test [6] it was -0.405. The z-score in [7] is -1.46 (inactive); in [8] it was 0.168; in test [9], -0.132; in test [10], -0.693 (inactive); in test [11] it was 0.388; in [12], 0.0947 (inactive). The z-score was -0.512 (inactive) in [13]; 0.345 (inactive) in test [15]; 0.451 (inactive) in test [16]; -1.02 (inactive) in test [17]; -1.05 (inactive) in [18]; -1.13 in test [19]. Besides, the figures for the composite z-score in test [14] and in test [20] were 0.427 (inactive) and 0.072, respectively.

As for `NC(=O)NCC#Cc1ccc2c(c1)[C@]1(C(=O)N2)[C@H](C(=O)NC[C@H](O)c2ccccc2)[C@H]2C(=O)O[C@H](c3ccccc3)[C@H](c3ccccc3)N2[C@@H]1c1ccc(OCCO)cc1`, the z-score in test [1] was -0.313; in test [2] it was 0.468; in [3], 0.0249; in [4], -0.254; in test [5], 1.25; in [6] it was -2.05. Besides, the z-score in [7] is -0.183 (inactive); in test [8] it was -1.1; in [9], -0.642; in [10], 0.818 (inactive); in test [11], 0.815; in [12], 1.5 (inactive). Moreover, the z-score in test [13] was 0.449 (inactive); in test [15], 1.72 (inactive); in [16], 2.91 (inactive); in test [17], 0.615 (inactive); in test [18] it was 0.541 (inactive); in test [19] it was 1.3. Besides, the composite z-score is -1.11 (inactive) in test [14] and 0.11 in test [20].

Regarding `COC(=O)[C@@]1(Cc2ccccc2)[C@H]2c3cc(C(=O)N(C)C)n(Cc4c(CO)[nH]cc(C)c4=O)c3C[C@H]2CN1C(=O)c1ccccc1`, the z-score was -0.218 in test [1]; -0.284 in test [2]; 1.2 in test [3]; -0.979 in test [4]; -0.247 in [5]; 1.34 in test [6]. The z-score in [7] was -0.235 (inactive); in [8] it was 0.445; in test [9], -0.491; in test [10], -0.25 (inactive); in [11], -0.613; in [12] it was 1.79 (inactive). Besides, the z-score was -0.706 (inactive) in [13]; 0.507 (inactive) in test [15]; 1.24 (inactive) in test [16]; -0.198 (inactive) in [17]; 0.0568 (inactive) in [18]; 0.0961 in test [19]. In addition, the values for the composite z-score in test [14] and in test [20] were 0.0442 (inactive) and -0.0663, respectively.

Take `[N-]=[N+]=Nc1ccccc1C[C@]1(C(=O)N2CCOCC2)N=C(c2ccc(OCCCO)cc2)O[C@H]1c1ccccc1`: the z-score in [1] is 0.375; in test [2], 0.854; in [3], 1.58; in test [4], -0.35; in [5] it was -0.911; in test [6], 1.99. The z-score in [7] is 1.18 (inactive); in [8], -1.18; in test [9], -0.438; in test [10], 0.0917 (inactive); in test [11] it was 1.32; in test [12], -0.576 (inactive). For the same compound, the z-score in [13] was -1.25 (inactive); in test [15] it was -0.608 (inactive); in test [16], 1.05 (inactive); in test [17] it was 1.11 (inactive); in test [18] it was 0.356 (inactive); in test [19], 0.101. In addition, the composite z-score was 0.404 (inactive) in [14] and 0.0761 in test [20].

For `C[N+](C)(C)CCCC[C@@H]1NC(=O)[C@H]2C[C@@H](C(=O)NCCCCCCN)[C@@H](c3ccc(O)cc3)N2C1=O`, the z-score in test [1] is 0.811; in [2], 0.629; in [3], 0.38; in [4], -1.39; in test [5], 0.135; in test [6], 1.28. Also, the z-score in test [7] is 0.367 (inactive); in test [8], -0.0466; in [9] it was 0.596; in test [10] it was 0.169 (inactive); in test [11] it was -0.132; in [12] it was 0.252 (inactive). Moreover, the z-score in test [13] was 0.99 (inactive); in test [15], -0.515 (inactive); in test [16] it was 1.18 (inactive); in test [17], -0.231 (inactive); in test [18], -0.185 (inactive); in test [19], 0.976. Also, the composite z-score was 0.302 (inactive) in test [14] and -0.0286 in [20].

The record behind these values is PubChem BioAssay.
